# High-throughput results from PubChem.
# A selection: hits, their analogues and other compounds. The true share with any hit is near 4.9%.
# USP7 block: blocks human USP7 ubiquitin-rhodamine cleavage | inhibition, % at 20 µM | purified USP7, Ub-rhodamine cleavage fluorescence | 0.3% of 47,000 active | Q93009
# USP10 inh: inhibitors of human USP10 deubiquitinase | Q14694 | inhibition, % at 20 µM | AID 1645856 | purified USP10, Ub-rhodamine fluorescence, 60 min | 1.1% of 47,000 active
# UCHL1 block: inhibitors of human UCHL1 deubiquitinase. inhibition, % at 20 µM. purified UCHL1, Ub-rhodamine cleavage fluorescence. 0.2% of 47,000 active. P09936
# Target sequence (P09936 whole entry, looked up): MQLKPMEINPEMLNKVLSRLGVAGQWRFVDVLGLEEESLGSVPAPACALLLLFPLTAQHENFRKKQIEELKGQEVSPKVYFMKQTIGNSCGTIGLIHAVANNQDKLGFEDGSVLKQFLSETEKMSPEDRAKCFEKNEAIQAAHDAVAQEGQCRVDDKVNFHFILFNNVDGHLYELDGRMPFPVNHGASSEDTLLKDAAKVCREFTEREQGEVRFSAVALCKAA
# USP8 inh: inhibitors of human USP8 deubiquitinase | P40818 | purified USP8, Ub-rhodamine cleavage fluorescence, 30 min | inhibition, % at 20 µM | 4.2% of 47,000 active
# OTUD3 inh: blocks human OTUD3 ubiquitin-rhodamine cleavage. purified OTUD3, Ub-rhodamine fluorescence, 2 h. 0.7% of 47,000 active. inhibition, % at 25 µM. AID 1645858
# * marks the source's active call; other numbers are inactive results. No stated cut-off is given here; in the data, active means inhibition above about 30%; inactive means the rest.
SMILES,USP7 block,USP10 inh,UCHL1 block,USP8 inh,OTUD3 inh
CC(C)CNc1ncnc2c1sc1nc(-c3ccccc3)c3c(c12)CCC3,3,0,-2,39*,13
Cc1ccccc1OCc1nc2c3c(C)c(C)oc3ncn2n1,0,-7,-1,19,4
COc1ccc(OC)c(C2=NO[C@]3(C(=O)Nc4ccccc43)[C@H]2C(=O)c2ccc(OC)c(OC)c2)c1,5,3,85*,-14,1
O=C(CSc1nc(C2CC2)n(-c2ccccc2)n1)Nc1ccc2[nH]c(=O)[nH]c2c1,2,0,3,-45,-5
Cc1ccc(NC(=O)CSc2nc3c(cc2C#N)C(=O)CCC3)cc1,2,21,1,14,10
COc1ccc(C(=O)N(Cc2ccc(C)cc2)Cc2ccco2)cc1,1,9,5,12,16
CS(=O)(=O)Nc1cccc(CNC(=O)c2nc(-c3ccccc3)n(-c3ccccc3)n2)c1,-2,1,-1,38*,-12
COc1ccccc1N(C(=O)c1ccco1)C(C(=O)NC1CCCC1)c1cccnc1 (stereo not drawn),1,0,0,18,8
COCCC(=O)Nc1ccc2c(c1)Sc1ncccc1C(=O)N2C,-4,-8,-9,-15,-18
Cc1cc(NC(=O)Cn2c(=O)n(Cc3ccco3)c(=O)c3ccc(C(=O)NCCc4ccccc4)cc32)n[nH]1,3,66*,18,87*,77*
N#Cc1ccc(Cl)cc1NC(=O)COC(=O)c1n[nH]c2ccccc12,2,-9,3,34*,-6
COc1cccc(NC(=O)c2cc(-c3ccccc3)n[nH]2)c1,4,6,-2,-16,-9
C[C@]12CN(Cc3cccc4cccnc34)C[C@H]1NC(=O)c1ccccc1C2=O,1,0,0,44*,-2
O=C(Cn1cc(S(=O)(=O)Cc2ccccc2)c2ccccc21)NC1CCCCC1,-6,-2,-3,30*,-14
O=C(Nc1ccccc1-c1nc(-c2ccccn2)no1)c1cc(Cl)ccc1Cl,19,15,7,83*,3
CCOc1ccc2c(c1)c(=O)c(C(=O)c1ccc(C)cc1)cn2CC(=O)Nc1ccc(OC)cc1,1,16,-2,0,-7
O=C(c1cnccn1)N1CCCC1c1[nH]ncc1-c1ccc(F)cc1 (stereo not drawn),2,0,3,14,-12
CCN1CCC2(CC1)N=C(c1ccccc1)CC(c1cccc(OC)c1O)N2 (stereo not drawn),-1,-8,0,60*,-5
COc1ccc(C(=O)N(O)c2ccccc2)cc1,-5,0,-2,78*,8
COc1ccccc1-c1nc(-c2cn(Cc3ccc(C)cc3)nn2)no1,4,13,5,6,8
COc1ccc(C(=O)Nc2cc(F)c3nc(N4CCOCC4)ccc3c2)c(OC)c1,-16,-11,6,78*,-13
CC1CCC(NC(=O)C2(C)Cc3ccccc3C(=O)N2C2CCCCC2)CC1 (stereo not drawn),5,1,1,8,17
COc1ccccc1CN1CCC(c2nn(C)c3nccnc23)CC1,2,0,2,1,-1
O=c1[nH]c2c(cc1CNc1ccc(Oc3ccccc3)cc1)c(-c1ccc(F)cc1)nn2-c1ccccc1,50*,63*,40*,77*,-11
COC(=O)c1cc2c(ccn2C)n1Cc1ccccc1,-42,-5,-11,17,-134
SMILES,USP7 block,USP10 inh,UCHL1 block,USP8 inh,OTUD3 inh
O=C1CC(C(=O)Nc2ccc(F)cc2)n2nc(SCc3ccccc3)nc2N1 (stereo not drawn),8,9,1,12,13
CC1CCN(c2nc(F)c3c(c2F)S(=O)(=O)CCN3CC2CCCO2)CC1 (stereo not drawn),-34,6,5,-39,-4
COc1ccc2nc(-n3nc(C)c4c3NC(=O)CC4c3ccc(F)cc3)sc2c1 (stereo not drawn),1,0,1,0,13
COc1ccccc1NS(=O)(=O)c1cccc(C(=O)OCC(=O)NC(C)c2ccccc2)c1 (stereo not drawn),0,5,0,0,-2
CCc1c(C)nc2c(-c3ccccc3)c(Cc3ccccc3)[nH]n2c1=O,7,16,-8,62*,22
O=c1[nH]c(-c2cccnc2)nc2c1CCN(Cc1[nH]c3ccccc3c1Cl)C2,-1,0,-4,37*,-13
O=C(Nc1nccs1)C1c2ccccc2C(=O)N(Cc2ccccc2)C12CCCC2 (stereo not drawn),23,26,69*,69*,10
CCOc1ccc2c(c1)c(=O)c(C(=O)c1ccc(F)cc1)cn2CC(=O)Nc1ccccc1,17,28,-2,38*,-1
CC(=O)Nc1ccc(N2C(=O)c3cc(-c4ccco4)nn3CC2(C)C(=O)NCc2ccc(F)cc2)cc1 (stereo not drawn),-12,-11,-5,39*,3
O=C(N[C@H]1CCCc2ccccc21)c1cc(-c2ccco2)on1,4,-6,-1,33*,1
COCCNC(=O)Cn1c(=O)n(Cc2ccc(C(=O)NCc3ccc(C)cc3)cc2)c(=O)c2ccccc21,-14,27,6,19,47*
O=C(Nc1nc2c(s1)COCC2)c1cc(-c2ccco2)[nH]n1,-38,-6,-15,86*,64*
Cc1ccc(-c2[nH]c3ccccc3c2C2c3ccccc3C(=O)N2CC(=O)O)cc1 (stereo not drawn),-1,12,-2,61*,-8
COc1ccc(NC(=O)COc2cc(C)nc(-c3ccc(C)cc3)n2)c(OC)c1,4,30*,0,46*,10
COc1cc2c(cc1CN1CC[C@@H]3CN(C(C)=O)C[C@]3(NC(C)=O)C1)CCCC2,-6,-4,-2,0,-10
O=C(CCc1nc(-c2cccnc2)no1)NC1CCCC1,5,-1,0,14,10
COc1ccccc1CNC(=O)c1snc(-c2ccncc2)c1N,-5,0,-2,-247,0
COc1ccc(C2CC(c3ccccc3O)=NC3(CCN(C(C)=O)CC3)N2)cc1 (stereo not drawn),-8,-5,-1,25,0
COc1cccc(NC(=O)N2CCC3(CC2)C(=O)Nc2ccccc23)c1,-1,2,0,-40,-2
CNc1cc(Nc2cc(CCC3CCNCC3)ccn2)ncn1,-5,3,-3,-66,-2
Cc1ccc(OCC(=O)Nc2ccc3c(c2)CN(C(=O)c2ccco2)CC3)cc1,-25,17,6,33*,30
COc1ccc(C(=O)O)cc1S(=O)(=O)N1CCCc2ccccc21,-3,0,2,80*,9
O=C(NC1CCCC1)C(c1ccncc1)N(C(=O)c1ccco1)c1ccc2c(c1)OCCO2 (stereo not drawn),-3,-6,3,48*,4
Cc1ccccc1-c1noc(-c2cccn(CC(=O)Nc3ccccc3F)c2=O)n1,13,-6,-4,76*,-13
